For nine compounds, growth results are on record in PubChem BioAssay (NCI).

About 83,000 compounds went through this panel and 20% of them were active in at least one assay; those are over-represented in the sample as a whole.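 Activity criterion: percent growth below 10, measured after cells in 96-well plates were exposed to a single compound concentration for 48 hours.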 Unmarked numbers belong to inactive results. Calls of active or inactive are those of the source.

Among the test systems are HCT-15 colon; HT29 colon; SNB-75 CNS; SNB-19 CNS; U251 CNS; PC-3 prostate; SK-MEL-5 melanoma; UACC-62 melanoma; LOX IMVI melanoma; SK-MEL-28 melanoma; SK-MEL-2 melanoma; EKVX NSCLC; UO-31 renal; TK-10 renal; ACHN renal; CAKI-1 renal; A498 renal; CCRF-CEM leukemia; MOLT-4 leukemia; SN12C renal.
Holding throughout (assay): NCI-60 one-dose screen, 48 h (100 = growth as untreated, 0 = no growth, -100 = all killed)
Common to all, as to details: 10 µM

Take `CCc1c(C)[nH]c(=O)c(C(N)=O)c1C#N`: the growth was 95.4% with HCT-15 colon; 96.6% in the experiment on HT29 colon; 99.9% with SNB-75 CNS; 90.1% in the experiment with SNB-19 CNS; 99.4% in the experiment with U251 CNS; 99.4% with PC-3 prostate. Moreover, the growth in the experiment with SK-MEL-5 melanoma is 103%; in the experiment on UACC-62 melanoma it was 88.4%; with LOX IMVI melanoma, 109%; with SK-MEL-28 melanoma it was 114%; in the experiment on SK-MEL-2 melanoma, 96.3%; with EKVX NSCLC, 103%. Moreover, the growth in the experiment on UO-31 renal was 93.5%; in the experiment with TK-10 renal, 91.9%; in the experiment with ACHN renal it was 102%; in the experiment on CAKI-1 renal, 96.3%; in the experiment on A498 renal, 105%; with CCRF-CEM leukemia, 99%. Further, the growth in the experiment with MOLT-4 leukemia was 107%.

Turning to `CCOC(=O)[C@@H](Cc1ccccc1)NC(=O)c1[nH]c2ccc(Cl)cc2c(=O)c1C`, the growth with HCT-15 colon was 40.7%; in the experiment with HT29 colon, 91.7%; with SNB-75 CNS, 95.9%; with SNB-19 CNS, 94.3%; in the experiment with U251 CNS, 71.7%; in the experiment on PC-3 prostate, 80.7%. Moreover, the growth is 81.6% with SK-MEL-5 melanoma; 86.6% in the experiment with UACC-62 melanoma; 95.8% in the experiment with LOX IMVI melanoma; 104% in the experiment on SK-MEL-28 melanoma; 89% with SK-MEL-2 melanoma; 97.4% with EKVX NSCLC. Also, the growth in the experiment with UO-31 renal is 84.7%; with TK-10 renal, 91.3%; with ACHN renal it was 95.6%; with CAKI-1 renal it was 86.6%; in the experiment on CCRF-CEM leukemia, 74.4%; in the experiment with MOLT-4 leukemia, 93.3%.

For the compound `COC(=O)c1cnc2c(c1)Oc1ccc(Cl)cc1-c1cc(C)nn1-2`, the growth was 87.3% in the experiment on HCT-15 colon; 82.5% in the experiment on HT29 colon; 91.7% in the experiment with SNB-75 CNS; 62% in the experiment with SNB-19 CNS; 50.4% with U251 CNS; 95.1% in the experiment with PC-3 prostate. Besides, the growth in the experiment on SK-MEL-5 melanoma was 88.1%; with UACC-62 melanoma, 74.7%; with LOX IMVI melanoma it was 60.2%; in the experiment on SK-MEL-28 melanoma, 96.4%; in the experiment with SK-MEL-2 melanoma, 98.3%; in the experiment with EKVX NSCLC, 71.2%. Further, the growth with UO-31 renal is 82.8%; in the experiment on ACHN renal, 42.4%; in the experiment on CAKI-1 renal, 57.8%; in the experiment on A498 renal it was 99.2%; in the experiment on CCRF-CEM leukemia, 121%; in the experiment on MOLT-4 leukemia, 102%.

In the case of `Nc1nsc(C(=O)c2ccc(O)cc2)n1`, the growth was 102% in the experiment with HCT-15 colon; 106% with HT29 colon; 101% with SNB-75 CNS; 103% with SNB-19 CNS; 93.5% with U251 CNS; 76.1% with PC-3 prostate. Also, the growth in the experiment on SK-MEL-5 melanoma was 97.9%; in the experiment on UACC-62 melanoma it was 89%; with LOX IMVI melanoma, 89.3%; in the experiment on SK-MEL-28 melanoma, 100%; with SK-MEL-2 melanoma, 102%; with EKVX NSCLC it was 97.9%. In addition, the growth in the experiment with UO-31 renal is 79.5%; with TK-10 renal, 108%; with ACHN renal, 91.1%; in the experiment on CAKI-1 renal, 92%; in the experiment with CCRF-CEM leukemia, 89.8%; with MOLT-4 leukemia, 110%.

For the compound `COc1cc(CSc2nc3ccc(C)cc3c(=O)n2-c2ccccc2)cc(OC)c1OC`, the growth was 30.1% in the experiment with HCT-15 colon; 14.3% in the experiment with HT29 colon; -7.55% (active) in the experiment with SNB-75 CNS; 57.2% with SNB-19 CNS; 38.5% in the experiment on U251 CNS; 49.1% in the experiment with PC-3 prostate. The growth was 20% in the experiment on SK-MEL-5 melanoma; 20.8% with UACC-62 melanoma; 36% in the experiment with LOX IMVI melanoma; 52% in the experiment with SK-MEL-28 melanoma; 14.7% with SK-MEL-2 melanoma; 37% with SN12C renal. The growth with UO-31 renal was 24.1%; in the experiment on TK-10 renal it was 61.7%; in the experiment with ACHN renal, 44.7%; in the experiment on CAKI-1 renal, 27.6%; in the experiment with A498 renal, 16%; in the experiment with CCRF-CEM leukemia it was 15.8%.

As for `COc1ccc(C2CC(c3ccc(-c4ccccc4)cc3)=NN2c2ccc(S(N)(=O)=O)cc2)cc1` (centres undefined), the growth in the experiment on HCT-15 colon was 45.6%; in the experiment on HT29 colon, 48.6%; with SNB-75 CNS it was 81.7%; in the experiment with SNB-19 CNS, 65.2%; with U251 CNS, 66.8%; with PC-3 prostate it was 19.7%. Further, the growth is 85.5% with SK-MEL-5 melanoma; 71.1% with UACC-62 melanoma; 50.3% with LOX IMVI melanoma; 85.4% in the experiment with SK-MEL-28 melanoma; 90.3% in the experiment with SK-MEL-2 melanoma; 52.6% in the experiment with SN12C renal. For the same compound, the growth in the experiment on UO-31 renal was 50%; in the experiment with TK-10 renal, 65.4%; in the experiment with ACHN renal, 74.7%; with CAKI-1 renal it was 45.2%; in the experiment with A498 renal it was 98%; in the experiment on CCRF-CEM leukemia, 51.7%.

On to `NC(=O)C1CCCN(Cc2c[nH]c3ccccc23)C1` (centres undefined), for which the growth in the experiment with HCT-15 colon was 102%; in the experiment on HT29 colon, 95.6%; with SNB-75 CNS it was 85.9%; with SNB-19 CNS, 103%; in the experiment with U251 CNS it was 95.2%; in the experiment on PC-3 prostate, 91.2%. Also, the growth is 99.6% in the experiment on SK-MEL-5 melanoma; 104% with UACC-62 melanoma; 90.1% in the experiment on LOX IMVI melanoma; 110% in the experiment with SK-MEL-28 melanoma; 86.5% in the experiment on SK-MEL-2 melanoma; 99.9% in the experiment on EKVX NSCLC. Moreover, the growth with UO-31 renal was 75.4%; in the experiment on TK-10 renal it was 93.7%; in the experiment with ACHN renal, 103%; in the experiment with CAKI-1 renal, 94.4%; in the experiment on A498 renal, 81%; in the experiment on CCRF-CEM leukemia it was 106%. In addition, the growth in the experiment with MOLT-4 leukemia is 99.2%.

Turning to `Nc1ccccc1NC(=O)CCCCCCC(=O)Nc1ccc2c(c1)/C(=C/c1ccc[nH]1)C(=O)N2`, the growth was 89.8% with HCT-15 colon; 48.2% with HT29 colon; -2.9% (active) with SNB-75 CNS; 49.8% in the experiment on SNB-19 CNS; 20.5% with U251 CNS; 29% in the experiment on PC-3 prostate. The growth is 55.1% in the experiment with SK-MEL-5 melanoma; 25.8% in the experiment on UACC-62 melanoma; 43.9% in the experiment with LOX IMVI melanoma; 42.7% with SK-MEL-28 melanoma; -1.9% (active) with SK-MEL-2 melanoma; 17.4% in the experiment on SN12C renal. Moreover, the growth with UO-31 renal was 29.1%; with TK-10 renal, 48.1%; in the experiment on ACHN renal it was 77%; with CAKI-1 renal, 49.8%; with A498 renal, -0.734% (active); with CCRF-CEM leukemia, 5.46% (active).

Turning to `O=C1CC(c2cccc(-c3cccnc3)c2)=Nc2ccc(Br)cc2N1`, the growth is 61.9% in the experiment on HCT-15 colon; 56.6% with HT29 colon; 11.6% in the experiment with SNB-75 CNS; 62.9% with SNB-19 CNS; 27.2% in the experiment with U251 CNS; 30.8% in the experiment with PC-3 prostate. In addition, the growth in the experiment with SK-MEL-5 melanoma was 8.01% (active); with UACC-62 melanoma, 47.3%; with LOX IMVI melanoma, 55.8%; with SK-MEL-28 melanoma, 67.5%; in the experiment with SK-MEL-2 melanoma it was 49.5%; with EKVX NSCLC it was 36.9%. In addition, the growth with UO-31 renal is 41.9%; in the experiment with ACHN renal, 27.5%; in the experiment on CAKI-1 renal, 49.9%; in the experiment with A498 renal, -4.26% (active); with CCRF-CEM leukemia it was 50.8%; in the experiment with MOLT-4 leukemia it was 27.1%.
